Assay outcomes deposited in PubChem by National Center for Advancing Translational Sciences (NCATS).
KB-3-1 tox – qHTS assay for MDR1-selective chemotherapeutics: Primary screen using the parental adenocarcinoma cell KB-3-1. KB-3-1 viability, CellTiter-Glo ATP luminescence, 72 h. Potency, µM (series often up to 46.1 µM), usual class: cytotoxic. 1.4% of 400,000 active. AID 1347075, 2019; further: nearly all actives have a fitted effect of over 60% in size
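KB-3-1 parental drug-naive adenocarcinoma cells in DMEM/10% FBS, incubated 72 h at 37 C with pin-transferred compounds across a concentration series. Viability by CellTiter-Glo luminescence; concentration-response curves fitted after normalization.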
SW480 rerep – A quantitative high throughput screen for small molecules that induce DNA re-replication in SW480 colon adenocarcinoma cells; SW480 DNA re-replication, Hoechst DNA content imaging, 48 h; Potency, µM (top dose mostly 46.1 µM), usual class: activators; 1.8% of 340,000 active; AID 624297, 2012; further: nearly all actives have a fitted effect of over 55% in size
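Hoechst fluorescence of nuclei (405 nm excitation, 500-530 nm emission) measured by plate-scanning imager after 48 hr compound exposure at 37 C; re-replication scored as increased number of nuclei with elevated intensity.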
KB-V1 cytotox – qHTS assay for MDR1-selective chemotherapeutics: Primary screen using the drug-selected MDR subline cells KB-V1 | 3.4% of 400,000 active | KB-V1 MDR cells viability, CellTiter-Glo, 72 h | Potency, µM (top dose mostly 46.1 µM), most hits filed as cytotoxic | AID 1347076, 2019; further: nearly all actives have a fitted effect of over 60% in size
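KB-V1, DMEM (no phenol red) + 10% FBS; cpd pin-transferred, titration series; 72 h, 37 degrees C; CellTiter-Glo, luminescence. Data normalized, curve-fit.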
IL1B secr inh – qHTS for Inhibitors of Inflammasome Signaling: IL-1-beta AlphaLISA Primary Screen | THP-1 LPS/ATP IL-1B secretion, AlphaLISA, 16 h; hits give low values | activity change, % at 57.5 µM | 4.7% of 360,000 active | AID 743279, 2014; in the data active means activity change below about -50%; inconclusive means mostly about -30% to -49%
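Secreted IL-1B measured by AlphaLISA bead assay after 16 h compound exposure of THP-1 cells; compounds (final up to 57.5 uM) added 1 h before LPS (250 ng/mL) and ATP (1.25 mM) stimulation; lower signal means less secretion.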
MCF10A rerep – A quantitative high throughput screen for small molecules that induce DNA re-replication in MCF 10a normal breast cells | MCF 10A DNA re-replication, Hoechst nuclear intensity, 48 h | 2.9% of 350,000 active | AID 624296, 2012 | Potency, µM (highest dose often 46.1 µM), most hits filed as activators; further: nearly all actives have a fitted effect of over 50% in size
Of the large screens only hits and unclear results are named; the others gave an inactive call. A selection: hits, their analogues and other compounds. The true share with any hit is near 9.9%. Unless noted, the call rests on the fitted dose curve; in most records, active means well fitted curve in the direction sought with a large enough effect; inconclusive means small, poorly fitted or top-dose-only effect, or another doubt; inactive means no such curve, though single readings can be large; an effect the other way counts as inactive or inconclusive.

COc1ccc(C(=O)NCc2nnc(SCC(=O)N3CCc4ccccc43)n2Cc2ccccc2)cc1	none
Nc1nc(N)c(S(=O)(=O)c2ccccc2)c(Nc2ccc(Br)cc2)n1	none (no result: SW480 rerep, IL1B secr inh, MCF10A rerep)
c1ccc(-c2ccc(-c3nc(-c4ccncc4)no3)cc2)cc1	KB-V1 cytotox inconclusive, MCF10A rerep 14.6µM
CCC/C=C/c1ccc(CN2C(CC(C)C)C(=O)N(Cc3cn(Cc4ccco4)nn3)CCS2(=O)=O)cc1 (stereo not given)	KB-3-1 tox inconclusive, KB-V1 cytotox inconclusive, IL1B secr inh -62.4 (no result: SW480 rerep, MCF10A rerep)
CC(C)[C@H](NC(=O)CCCn1nnc2ccccc2c1=O)C(=O)O	IL1B secr inh -73
CCCC(=O)NCCCCNC(=O)CCC	none
COc1ccc(NC(=O)CN(C)CC(=O)NC2CCC(C)CC2)cc1 (stereo not given)	KB-V1 cytotox 21µM
O=C(/C=C/c1ccc(Br)cc1)N1CCN(Cc2ccccc2)CC1	KB-V1 cytotox inconclusive, IL1B secr inh -81, MCF10A rerep inconclusive
COc1cc(-c2noc(C)c2C(=O)NCCCN2CCOCC2)cc(OC)c1OC	KB-V1 cytotox inconclusive, MCF10A rerep inconclusive
CCOC(=O)C1=C(CSCc2ccccc2)NC(=O)NC1c1cc(C)ccc1C (stereo not given)	SW480 rerep inconclusive, KB-V1 cytotox 9.2µM, IL1B secr inh -51.3, MCF10A rerep inconclusive
CC(C)NC(=O)CC(=O)NN=C1CCCCC1	none
CC(Oc1cccc(Cl)c1)C(=O)Nc1nc(-c2ccccn2)cs1 (stereo not given)	KB-3-1 tox inconclusive, SW480 rerep 6.5µM, IL1B secr inh -101
COc1ccccc1OCCCn1c(=O)sc2ccccc21	KB-V1 cytotox 15µM
Cc1cc(C(=O)COC(=O)c2ccc[nH]c2=O)c(C)n1-c1ccc(Br)cc1	none
COc1ccc(CN(C(=O)c2ccc3c(c2)OCCO3)C(C(=O)NC2CCCCC2)c2ccc3ncccc3c2)cc1 (stereo not given)	MCF10A rerep 13µM
CCOc1ccc(NC(=O)CN2CCN(S(=O)(=O)c3ccc(OC)cc3)CC2)cc1	none (no result: SW480 rerep, IL1B secr inh, MCF10A rerep)
CS(=O)(=O)N(CC(=O)N1CCCCC1)c1cccc(F)c1	none
COC(=O)Cc1ccc(NC(=O)c2ccc(NC(=O)c3ccco3)cc2)cc1	KB-V1 cytotox inconclusive, IL1B secr inh -88
O=C(O)c1ccc(-n2ncc(Cl)c(Cl)c2=O)cc1	KB-V1 cytotox inconclusive, IL1B secr inh -102 (no result: SW480 rerep, MCF10A rerep)
c1ccc2c(c1)ncn2-c1ncnc2sc3c(c12)CCCC3	none
Cc1ccc(NC(=O)CSc2nc(-c3cccs3)nc3cc(=O)[nH]n23)cc1	KB-V1 cytotox inconclusive (no result: SW480 rerep, IL1B secr inh, MCF10A rerep)
CCC1CC(C(=O)Nc2ccccc2)C(=O)O1 (stereo not given)	KB-V1 cytotox inconclusive
Oc1nc(Nc2ccccc2)sc1/C=C1\C=Nc2ccccc21	MCF10A rerep 21µM
CCOC(=O)CC1COc2ccccc2N1C(=O)c1ccc(F)cc1 (stereo not given)	none
O=C(c1ccc(N2CN(C(=O)c3ccco3)c3nc4ccccc4nc32)cc1)N1CCOCC1	IL1B secr inh -59
CCN(CC)C(=O)c1sc2nc(N3CCOCC3)c3c(c2c1N)CCCC3	KB-V1 cytotox 4.61µM, MCF10A rerep inconclusive
Cc1ccc(C)c2[nH]c(=O)c(CN(Cc3cccs3)C(=S)NCc3ccco3)cc12	none (no result: SW480 rerep)
COc1cccc(-c2cc(C(=O)Nc3nc4ccccc4s3)c3ccccc3n2)c1	KB-V1 cytotox 20.6µM
Cc1ccc(C)c(Cn2c(=O)n(-c3ccc(Cl)cc3)c(=O)c3c4c(sc32)CCC4)c1	KB-V1 cytotox inconclusive (no result: SW480 rerep, IL1B secr inh, MCF10A rerep)
O=C1CC(c2ccccc2)C(C(=O)Nc2ccccc2F)N1 (stereo not given)	none
CCc1ccccc1NC(=O)CN1C(=O)C2CCCN2c2ncc(Cl)cc21 (stereo not given)	KB-V1 cytotox 14.6µM, MCF10A rerep inconclusive
